# PubChem BioAssay (NCATS)
# Results filed as inconclusive are left out. Values without a mark were called inactive. Activity calls are given as the source filed them. The call rests on the fitted dose curve; in most records, active means well fitted inhibition curve with a large enough effect; inconclusive means small, poorly fitted or top-dose-only effect; inactive means flat fitted curve, though single readings scatter.
# Test: qHTS to identify inhibitors of the type 1 interferon - major histocompatibility complex class I in skeletal muscle: primary screen against the NCATS Pharmaceutical Collection (AID 1347407)
# Conditions: human skeletal muscle cells, IFN-b-induced MHC-I HiBiT luminescence, 24 h; series mostly up to 45.9 µM; activity change, negative = inhibition: at the top concentration
# Excerpt: Assay Submitter (PI): Travis B. Kinder Ph.D. & James Inglese Ph.D.
# Assay Development and Screening Technology Laboratory (ADST)
# National Center for Advancing Translational Sciences (NCATS), Rockville, MD
# National Institute of Health (NIH), Bethesda, Maryland
# Idiopathic inflammatory myopathies, collectively referred to as myositis, are a group of rare autoimmune diseases characterized by skeletal muscle inflammation, weakness, and usually accompanied by systemic pathologies of the skin, lungs, or vasculature. Current immunosuppressive therapies and glucocorticoids are often not curative and are accompanied by harsh side effects, especially in children with juvenile myositis. We initiated a drug repurposing and development program to identify more targeted, less toxic therapeutics to treat myositis. Although its cause is not known, muscle from a subset of patients have an abundance of the inflammatory type 1 interferon (IFN) and a down-stream product major histocompatibility complex class I (MHC class I), which are both thought to contribute to damage and weakness. We conducted quantitative high throughput screening on 6,576 compounds (4,679 unique) through a series of cell-based assays to identify those that inhibit the IFN-stimulated expression of MHC class I in muscle precursor cells (myoblasts). The compound identification and evaluation strategy utilized a primary screen with reporter-tagged MHC class I in genome-engineered myoblasts, ATP content counter screen for viability, HLA-ABC immunofluorescence secondary screen, and HLA-B RT-qPCR tertiary screen.
# The primary screen utilized CRISPR/Cas9 genome-engineering of immortalized human myoblasts, C25cl48, where a pro-luminescent reporter HiBit was fused to the C-terminus of endogenous MHC class I allele HLA-B*08:01 (HLA-B HiBit myoblasts). HiBit is an 11 amino acid fragment of NanoLuc luminescent reporter (Promega Corporation), and when complexed to the larger LgBit fragment, the reconstituted enzyme produces light in the presence of furimazine substrate (Schwinn et al., 2018). Briefly, HLA-B HiBit myoblasts were plated into 1536-well plates, treated with 4.0 ng/ml human IFN-beta and 2,816 compounds from the NCATS Pharmaceutical Collection (NPC) that contains all drugs approved in the US, EU, and Japan (Huang et al., 2011) in an 8-point, 1:5 titration with a high final concentration of 46 uM. After 24 hrs of treatment, cells were assayed by Nano-Glo HiBiT Lytic Detection System (Promega) and luminescence measured by a ViewLux 1430 Ultra HTS (Perkin Elmer).
# Huang R, Southall N, Wang Y, Yasgar A, Shinn P, Jadhav A, Nguyen D-T, Austin CP. 2011. The NCGC pharmaceutical collection: a comprehensive resource of clinically approved drugs enabling repurposing and chemical genomics. Sci Transl Med 3:80ps16. doi:10.1126/scitranslmed.3001862
# Schwinn MK, Machleidt T, Zimmerman K, Eggers CT, Dixon AS, Hurst R, Hall MP, Encell LP, Binkowski BF, Wood K V. 2018. CRISPR-Mediated Tagging of Endogenous Proteins with a Luminescent Peptide. ACS Chem Biol 13:467-474. doi:10.1021/acschembio.7b00549
# PROTOCOL TABLE (as described by Inglese et al., 2007)
# SEQUENCE No. (e.g., 1, 2, 3, etc.); […] (e.g., Cells, Incubation, Reagent, etc.); VALUE; DESCRIPTION
# 1a; Cells; 5 uL; Use a Multidrop Combi (Thermo Scientific) to seed 350 cells/well into nine Greiner 1536 well white/solid bottom, high base, TC plates in 5 ul/well of iHSKM growth medium (GM) without dexamethasone into columns 1+2. Add metal lids with gas-exchange holes
# 1b; Cells; 5 uL; Use a Multidrop Combi (Thermo Scientific) to seed 350 cells/well into nine Greiner 1536 well white/solid bottom, high base, TC plates in 5 ul/well of iHSKM GM without dexamethasone + 4 ng/ml IFN-b into columns 3 - 48. Add metal lids with gas-exchange holes
# 2; Incubate; 1 hr; Incubate at 37 C, 5% CO2, 95% RH
# […]
# On the % scale 0 is the no-effect control and ±100 the full control effect; potency means the concentration at half of the fitted maximal effect.
SMILES,"activity change, negative = inhibition",Potency
CCCOc1ccccc1-c1nc2n[nH]nc2c(=O)[nH]1,-5.62%,
COCCOC(=O)C1=C(C)NC(C)=C(C(=O)OC(C)C)C1c1cccc([N+](=O)[O-])c1 (stereo not given),-3.41%,
Cc1nc2sccn2c(=O)c1CCN1CCC(=C(c2ccc(F)cc2)c2ccc(F)cc2)CC1,-2.97%,
C#CCN(C)CCCOc1ccc(Cl)cc1Cl,3.36%,
O=C(O)CCCCCCCC(=O)O,-0.0051%,
C[N+](C)(C)CCCCCCCCCC[N+](C)(C)C,3.7%,
O=C1NCN(c2ccccc2)C12CCN(CCCC(c1ccc(F)cc1)c1ccc(F)cc1)CC2,,18.7 µM (active)
CCn1nc(C(=O)O)c(=O)c2cc3c(cc21)OCO3,3%,
CN(C)CCN(Cc1cccs1)c1ccccn1,-6.3%,
CC(C)NCC(O)c1cc(O)cc(O)c1 (stereo not given),-4.65%,
Cc1nc2ccccn2c(=O)c1CCN1CCC(C(=O)c2ccc(F)cc2)CC1,-10%,
CC(C)[N+](C)(CCOC(=O)C1c2ccccc2Oc2ccccc21)C(C)C,-3.7%,
CCCCCCCC/C=C\CCCCCCCC(=O)NCc1ccc(O)c(OC)c1,-6.37%,
C=CCc1ccccc1OCC(O)CNC(C)C (stereo not given),-0.293%,
CCOC(=O)c1cnc2c(cnn2CC)c1NN=C(C)C,-17.5%,
c1ccc2c(c1)CCCC2C1=NCCN1 (stereo not given),11.3%,
CCO/C([O-])=N/c1c[n+](N2CCOCC2)no1,-12.5%,
CN(C)[C@@H]1C(=O)C(C(N)=O)=C(O)[C@@]2(O)C(=O)C3=C(O)c4c(O)ccc(Cl)c4[C@@H](O)[C@H]3C[C@@H]12,-2.55%,
NC(Cc1ccc(Cl)cc1)C(=O)O (stereo not given),1.91% [at 0.727 µM],
OC(CCN1CCCCC1)(c1ccccc1)C1CCCCC1 (stereo not given),-7.01%,

SMILES,"activity change, negative = inhibition",Potency
Cc1nc2c([nH]1)c(=O)n(C)c(=O)n2Cc1ccco1,-9.17%,
CC(=O)OCC1=C(C(=O)O)N2C(=O)[C@@H](NC(=O)Cc3cccs3)[C@H]2SC1,0.552%,
CCN(CC)CCOCCOC(=O)C1(c2ccccc2)CCCC1,-1.1%,
COC(=O)C1=C(C)NC(C)=C(C(=O)OCCN(C)Cc2ccccc2)C1c1cccc([N+](=O)[O-])c1 (stereo not given),-29.4%,
CCCCNc1c(C(=O)OCC)c(C)nc2c1cnn2CC,-8.33%,
NC(=O)c1ncn([C@@H]2O[C@H](CO)[C@@H](O)[C@H]2O)c1O,-11.1%,
Nc1c2c(nc3ccccc13)CCCC2O (stereo not given),11%,
C[N+](C)(C)CCOC(N)=O,9.55%,
CC(=O)[C@]1(O)Cc2c(O)c3c(c(O)c2[C@@H](O[C@H]2C[C@H](N)[C@H](O)[C@H](C)O2)C1)C(=O)c1ccccc1C3=O,,5.28 µM (active)
COc1cc(Cc2cnc(N)nc2N)cc(OC)c1OC,3.95%,
c1cnc(N2CCN(Cc3ccc4c(c3)OCO4)CC2)nc1,7.84%,
COc1ccc(CCN(C)CCCC(C#N)(c2cc(OC)c(OC)c(OC)c2)C(C)C)cc1OC (stereo not given),-22.3%,
CCCC(C(=O)OCCN(CC)CC)(c1ccccc1)c1ccccc1,-15.5%,
CN/C(=C\[N+](=O)[O-])NCCSCc1ccc(CN(C)C)o1,-2.43%,
CCN(CC)CCNC(=O)c1cc(S(C)(=O)=O)ccc1OC,0.719%,
O=c1[nH]c(=O)n([C@H]2C[C@H](O)[C@@H](CO)O2)cc1Br,9.77%,
COC(=O)[C@H]1[C@H]2C[C@@H]3c4[nH]c5cc(OC)ccc5c4CCN3C[C@H]2C[C@@H](OC(=O)c2cc(OC)c(OC)c(OC)c2)[C@@H]1OC,-3.24%,
O=C(CCNNC(=O)c1ccncc1)NCc1ccccc1,2.46%,
COCCc1ccc(OCC(O)CNC(C)C)cc1 (stereo not given),-6.47%,
CN1C[C@H](C(=O)N[C@]2(C)O[C@@]3(O)[C@@H]4CCCN4C(=O)[C@H](Cc4ccccc4)N3C2=O)C[C@@H]2c3cccc4[nH]cc(c34)C[C@H]21,-3.04%,
